In the supplement of paper PMC6555819:

System: VDR:RXRa (NR concentration 270 nM, RXRa partner concentration 90 nM)
Assay: PBM binding z-score (relative to random genomic background probes); higher = stronger binding; sequences stand for … in GC…GCGATTGACAGCGTAGAATGAAGG
Protocol: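 Protein-binding microarray (Agilent 4x180K custom design, double-stranded 60-nt probes: 5' GC cap, 34-nt variable region, 24-nt constant primer region; full probe sequence given). Purified or IVT nuclear receptor:RXRα heterodimers (3:1 NR:RXRα, mostly 270:90 nM) or homodimers were incubated for 1 h in PBS with 2% milk and no ligand, then detected with Alexa488 antibodies. Fluorescence from o1-orientation probes (~5 replicates averaged) was converted to z-scores against 500 random hg19 background probes. Variable regions are seed direct-repeat (DR0–DR5) sites, all their single-nucleotide variants and half-site ablations.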

Sequence	PBM binding z-score
ATATGTAGGGTAGCTGGGGTCATTCAGACTAGGC	5.75
TCTTGTAGATCAACAGGAGGTTAAGTAAGATCGA	0.844
CCTAGTTGGTCAAGGTCACACACGCTATAGGTAC	4.26
ATCTCTATGTAAAAGTTCAGTGAATCCCGAGGAT	1.2
ATCTCTGGGTAAAGATAGTTCAGTGAATGCAAAT	0.896
GCAACTGGGGCAAAGCAGGTTACCATAAGGTTGG	0.361
ATCGTAAGGTCGAAGGTGAGTATACCCACCCGAA	2.04
GGAACGAGGGCATTCGAGTTGATAGCCTGGCGAT	3.37
TCTATTAGTTGAAGGGCACCCGACGAGTCCGTTT	1.02
TCGAGTAGGTTAGTCGGGGCATCCAGCCAACATA	1.5
GCTGCTTGGTCAACTGATGGTCAGCTAAAGCTCG	-0.687
CAGCCTAGGTTAGGGCCAGTATAGGAGGAACGTT	-0.611
CCTACTGGGCCATCAGGTCGTTGATATCAACGTT	0.18
ATCGAAAGGTCGAGGTAAGTATAGAGAAAGGGAA	2.36
CCAGACAGGTCAGAAGGTAACTCAGCCTCGATTA	1.44
TCTGCTATGTCAGTTGGTCAGCTAACGAGCTGCC	-0.176
TAGCTTAGGTCAGATCGGGCCAGTATACGCTATA	0.872
GCTAGTAGATCAAGGTTAAGAAAGACTAAGCTAA	-0.00199
CTACCAAGGTGAACAAGGTCGTAGATTACTATTC	5.56
TCGAGTAGGTTAGGGGCATTCATAATGGCGTCGA	0.655

Sequence	PBM binding z-score
CCAGACAGGTGATAGGTAACTCAGTCTGGTACGC	-0.0769
CCTACTGGGCCAAAAAGGTTATTGATGCCGATAA	1.6
TCTTGTAGCTCAACAGGAGGTTAAGAAAGATCGA	0.0738
TCAGACAGGAGAAGGTAACTCAGGTACGCAGTCG	0.714
TCCTGTAGATCAAGCAGGTTAAGAAAGCCTGAGT	0.503
ATCTCTAGGTGAAGTTCAGTGAAAGATCGATAGA	0.563
CCTTTCGGGTCACTGACAGGTTATAGCATTTGGA	3.86
GCAGACAGGTGAATCGCAGGTAACTCAGGGTGGC	-0.428
TCTATTAGTTGATTAGGGAAACCGAAACAGCGGA	0.846
GCATATAGGTAATACAAGGTGAAACTCCGATTGT	0.732
GATACAGGGTCAGCTAGAGGCCGGAGTATGGAAA	2.8
ATCGAAAGGTCGACGAGGTGAGTATACACCGTTT	5.23
GCGACTGGGGCATCAGCAGCTTACCATAACTTAA	-0.708
AGAATGAGATTATTAAGATCAGGGAATTGCGGTC	-0.494
TCTTGTAGATCACCAGGTTAAGAAAGCTGGCCAA	0.86
TCATCTAGGTAAATGCTAGGTGAAAGTCCGATCT	0.555
CCGGACAGGTGAGAAGGTAACTCAGCCTCGATTA	-0.403
ATATATAGGTTAGCTGGGGTCATTCAGACTAGGC	6.61
CGTCAAAGTTCAAGGTAACGCAACAGAAAGCAGC	3.67
GATACAGGGTCAGCTAGAGGCCAGAATATGGAAA	3.19
